# Laboratory results reported in PubChem BioAssay AID1706 (The Scripps Research Institute Molecular Screening Center, 2009).
# In all, about 290,000 compounds went through this assay and about 400 (0.14%) were called active. Cut-off read from the data, not from the text of the source: active = inhibition above about 12%; inactive = the rest. The entries come from a sample that favours actives as a whole.
# Target: Replicase polyprotein 1ab (Severe acute respiratory syndrome coronavirus) (UniProt P0C6X7)
# Assay: SARS-CoV 3CLpro protease inhibitors, primary screen, biochemical, quenched FRET (AID 1706)
# Conditions: recombinant SARS-CoV 3CLpro, quenched FRET peptide cleavage; at 6 µM; stronger effect = higher value
row,Structure (SMILES),inhibition
1,O=C1c2ccccc2C(=O)N1CCOc1ccc(F)cc1,-2.34% (inactive)
2,CN(C)/N=C/c1cn(-c2ccccc2)nc1-c1cccnc1,9.07% (inactive)
3,Cc1cc(C(=O)CCl)c(C)n1CC1COc2ccccc2O1 (stereo unspecified),6.71% (inactive)
4,COc1cccc(CNS(=O)(=O)c2cc3c(cc2C)n(C)c(=O)c(=O)n3C)c1,3.5% (inactive)
5,O=C(C1CCC(C(=O)N2CCCC2)CC1)N1CCCC1 (stereo unspecified),-3.63% (inactive)
6,O=C(NCCc1ccccc1Cl)C1CCC(=O)N(CCCc2ccccc2)C1 (stereo unspecified),0% (inactive)
7,CCOC(=O)c1ccc(-n2c(CCC(=O)O)ccc2-c2ccccc2)cc1,3.33% (inactive)
8,COc1ccc(C)cc1N(CC(=O)NC(C)c1ccccc1)S(C)(=O)=O (stereo unspecified),-1.09% (inactive)
9,O=C(NC1CCCC1)C(c1ccco1)N(C(=O)c1ccco1)c1ccc(F)cc1 (stereo unspecified),-3.74% (inactive)
10,Cc1ccnc(NS(=O)(=O)c2ccc(NC(=O)c3oc4ccccc4c3C)cc2)n1,-4.86% (inactive)
11,COc1ccc(CN(C)C(=O)CC(c2ccccc2)c2ccccc2)cc1,4.64% (inactive)
12,O=C(Cc1ccccc1F)NC1CCSc2ccccc21 (stereo unspecified),-4.7% (inactive)
13,O=C(NCc1ccc(F)cc1)C1CCN(C(=O)Nc2ccc(F)cc2)CC1,5.05% (inactive)
14,COc1ccc(NC(C(=O)Nc2cccc(C(C)=O)c2)c2ccccc2)cc1 (stereo unspecified),1.08% (inactive)
15,Cc1cccc(C(=O)Nc2nnc(Cc3c[nH]c4ccccc34)s2)c1,13.4% (active)
16,CN1C(CC(=O)Nc2ccc(Br)cc2)c2ccccc2CC1(C)C (stereo unspecified),0.03% (inactive)
17,COc1ccc([N+](=O)[O-])cc1NCC(=O)c1ccc(C)cc1,-0.37% (inactive)
18,CCCc1nnc(NC(=O)CCC(=O)NC2CC2)s1,-2.59% (inactive)
19,O=C(NCc1ccco1)C(c1ccncc1)N(C(=O)Cn1nnc2ccccc21)c1ccccc1 (stereo unspecified),1.89% (inactive)
20,O=C(NCc1cccc(C(F)(F)F)c1)c1cccc(S(=O)(=O)N2CCN(Cc3ccccc3)CC2)c1,1.65% (inactive)
21,COc1cccc(NC(=O)CN2CCN(CC(=O)Nc3ccccc3Cl)CC2)c1,-3.69% (inactive)
22,CC(C)C[C@@H](CO)N1CCN(Cc2ccc(O)cc2)CCC1=O,-3.5% (inactive)
23,Cc1cc(CNCc2c(C(=O)N(C)Cc3ccccc3)nc3ccccn23)nn1C,-0.39% (inactive)
24,COc1ccc(C(C(=O)NC(C)(C)C)N(C(=O)Cn2nnc3ccccc32)c2ccc(C(C)=O)cc2)cc1O (stereo unspecified),3.87% (inactive)
25,O=C(c1cc(=O)c2ccccc2o1)N1CCN(c2ccccc2)CC1,13.7% (active)
26,O=C(NCCCn1ccnc1)c1cc2c(s1)CCCC2,-1.18% (inactive)
